Source: PubChem BioAssay (National Center for Advancing Translational Sciences (NCATS))
uPA generation: blocks generation of uPA at the cell surface; cell surface uPA generation assay, qHTS; Potency, µM (doses to about 38.3 µM), most hits filed as inhibitors; actives 0.31% (n = 330,000); active means well fitted inhibition curve with a large enough effect; inconclusive means small, poorly fitted or top-dose-only effect; inactive means no such curve, though single readings can be large or run the other way; tested in mouse RAW 264.7 cells; further: nearly all actives have a fitted effect of over 55% in size
TRPV1 agonist: agonists of human vanilloid receptor 1 (TRPV1); actives 0.19% (n = 320,000); Q8NER1; activation, % at 8.33 µM; TRPV1-expressing cells, Fluo-8 calcium influx, agonist mode; in the data active means activation above about 80%; inconclusive means between about 30% and that limit
Target sequence (Q8NER1 whole entry, looked up): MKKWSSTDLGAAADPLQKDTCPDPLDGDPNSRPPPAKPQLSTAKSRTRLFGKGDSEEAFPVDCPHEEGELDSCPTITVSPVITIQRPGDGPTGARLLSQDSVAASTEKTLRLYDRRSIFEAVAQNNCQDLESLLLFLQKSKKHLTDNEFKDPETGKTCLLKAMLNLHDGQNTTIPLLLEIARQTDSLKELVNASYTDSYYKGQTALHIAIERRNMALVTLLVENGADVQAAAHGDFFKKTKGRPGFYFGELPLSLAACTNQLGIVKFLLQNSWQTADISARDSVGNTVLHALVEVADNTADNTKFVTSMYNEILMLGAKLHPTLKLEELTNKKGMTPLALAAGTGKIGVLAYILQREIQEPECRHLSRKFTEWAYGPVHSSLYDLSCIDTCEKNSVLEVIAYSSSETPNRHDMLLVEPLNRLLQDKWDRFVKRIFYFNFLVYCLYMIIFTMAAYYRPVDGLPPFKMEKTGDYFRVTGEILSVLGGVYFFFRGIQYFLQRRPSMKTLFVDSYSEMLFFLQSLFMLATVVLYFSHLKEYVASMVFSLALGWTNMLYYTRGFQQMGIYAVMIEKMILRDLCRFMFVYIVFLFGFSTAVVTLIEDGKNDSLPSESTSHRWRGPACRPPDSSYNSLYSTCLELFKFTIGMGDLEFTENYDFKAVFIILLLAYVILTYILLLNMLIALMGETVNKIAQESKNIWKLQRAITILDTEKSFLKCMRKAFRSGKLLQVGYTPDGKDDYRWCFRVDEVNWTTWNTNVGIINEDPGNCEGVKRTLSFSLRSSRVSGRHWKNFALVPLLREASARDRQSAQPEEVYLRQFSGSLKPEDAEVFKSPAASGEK
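Fluo-8 calcium influx in TRPV1-expressing cells, kinetic read (ex 480/em 520 nm). Compound added and read 3 min for agonist activity, followed by capsaicin at EC20 final and 2 min further read for enhancement.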
TRPV1 potentiator: human TRPV1 potentiation; potentiation, % at 8.33 µM; actives 0.02% (n = 320,000); AID 540277; TRPV1-expressing cells, Fluo-8 calcium influx, capsaicin EC20 potentiation; in the data active means potentiation above about 80%; inconclusive means between about 30% and that limit
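TRPV1-expressing cells were cultured overnight at 35.5C and loaded with Fluo-8 calcium dye for 40 to 90 min at room temperature. After a 10 s baseline, compound was added and calcium influx was read kinetically for 3 min (ex 480/em 520 nm).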
RORg inh: inhibitors of mouse ROR gamma transcriptional activity; P51450; Drosophila S2 Gal4-RORgamma UAS-luciferase reporter, 20 h; Potency, µM (top dose mostly 53.6 µM), actives largely listed as inhibitors; actives 5.4% (n = 310,000); further: nearly all actives have a fitted effect of over 60% in size
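Using a luciferase readout, inhibitors were identified by reduced reporter activity in Drosophila cells coexpressing a copper-inducible Gal4–ROR gamma fusion and UAS-driven Photinus luciferase, incubated 20 hr after 700 uM copper sulfate.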
VP16 counter: inhibits Gal4-VP16 luciferase reporter, ROR gamma counter-screen. Drosophila S2 Gal4-VP16 UAS-luciferase, luminescence, 20 h. Potency, µM (titrated, usually from 53.6 µM), usual class: inhibitors. actives 3.5% (n = 310,000). AID 2546;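 further: Gal4-VP16 expression switched on by copper sulfate through the metallothionein promoter; nearly all actives have a fitted effect of over 50% in size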
Large screens that a line does not name were inactive. An excerpt weighted towards active compounds, which were near 5.8% of everything screened. Unless noted, the call rests on the fitted dose curve; in most records, active means well fitted curve in the direction sought with a large enough effect; inconclusive means small, poorly fitted or top-dose-only effect, or another doubt; inactive means no such curve, though single readings can be large; an effect the other way counts as inactive or inconclusive.

Cc1cc(C)nc(SCC(=O)Nc2ccnc3ccccc23)n1	RORg inh 2.24µM, VP16 counter 0.891µM
COc1ccc(Br)cc1C(=O)Nc1cccc2ncccc12	none
Cc1nc([N+](=O)[O-])c(SCC(O)CCl)n1Cc1ccc(Cl)cc1 (stereo not drawn)	none
Nc1nn(S(=O)(=O)c2ccccc2)cc1-c1ccc([N+](=O)[O-])cc1	RORg inh inconclusive, VP16 counter 35.5µM
Cc1cc(C(=O)CN2C(=O)c3ccccc3S2(=O)=O)c(C)n1C(C)C	none (no result: RORg inh, VP16 counter)
CC[C@@H](C)[C@H](CNC)NC[C@@H](Cc1cccc2ccccc12)NCCc1cccc(C(F)(F)F)c1	RORg inh 13µM, VP16 counter inconclusive
CCC1CCCCN1S(=O)(=O)c1ccc(C(=O)Nc2nnc(C3=COCCO3)o2)cc1 (stereo not drawn)	uPA generation inconclusive, RORg inh 0.89µM, VP16 counter 1µM
COc1ccc(C(=O)Nc2ccc(C(=O)Nc3nccs3)cc2)cc1[N+](=O)[O-]	none
CCOc1cc(C)c(S(=O)(=O)NC2CCCCC2)cc1C	VP16 counter 11.2µM
COc1ccc2nc(N=Nc3ccc(O)c4ccccc34)sc2c1	RORg inh 1.6µM, VP16 counter 5µM
C/C(=N\NC(=O)c1c[nH]c2ccccc12)c1ccccn1	RORg inh 3.5µM, VP16 counter inconclusive
O=C(Nc1cccc([N+](=O)[O-])c1)c1ccc(CN2CCOCC2)cc1	RORg inh inconclusive, VP16 counter inconclusive
COc1ccc2c(c1)CCc1cn[nH]c1-2	TRPV1 potentiator inconclusive
CC(C)(C)/C(O)=C/c1nc2ccccc2oc1=O	none
Cc1c(-c2ccccc2)sc2nc[nH]c(=S)c12	RORg inh 0.501µM, VP16 counter 1µM
COc1ccc(NC(=S)Nc2ccc(F)cc2)cc1	RORg inh inconclusive, VP16 counter inconclusive
NS(=O)(=O)c1cccc(NC(=O)COc2ccc([N+](=O)[O-])cc2)c1	none
Cc1nnc(SC(C)C(=O)Nc2ccc(Cl)cn2)n1Cc1ccccc1 (stereo not drawn)	none
Cc1ccc(C(=O)NC(=S)NCC2CCCO2)cc1Br (stereo not drawn)	RORg inh 5µM, VP16 counter inconclusive
c1ccc(-c2nc(-c3cccs3)[nH]c2-c2ccccc2)cc1	RORg inh 10µM (no result: uPA generation)
Cc1ccc(NC(=S)NC(=O)c2cncc(Br)c2)c(C)c1	none (no result: TRPV1 agonist, TRPV1 potentiator, RORg inh, VP16 counter)
FC(F)Oc1ccc(NC(=S)NC2CCCCCCC2)cc1	TRPV1 agonist inconclusive, RORg inh 3.55µM, VP16 counter 10µM
Cc1ccc(N(CC(=O)NC2CCCC2)C(=O)c2nsc(Cl)c2Cl)cc1	none
COCCn1c(SCc2ccc(F)cc2)nc2c1c(=O)[nH]c(=O)n2C	uPA generation inconclusive
CC(C)C(NC(=O)C12CC3CC(CC(C3)C1)C2)C(=O)NC1=NCCS1 (stereo not drawn)	RORg inh 18µM (no result: uPA generation)
CC(=O)Nc1ccc(NC(=O)COC(=O)c2c(C)nn(-c3ccccc3)c2C)cc1	none
CCOC(=O)C1=C(Cc2ccc(Cl)cc2)C(=O)c2ccccc2C1=O	uPA generation inconclusive, RORg inh 8.9µM, VP16 counter inconclusive
CCOC(=O)c1[nH]cnc1C(=O)Nc1ccc(C)cc1	RORg inh 13µM, VP16 counter inconclusive
CC(=O)OCc1ccco1	none (no result: uPA generation, TRPV1 agonist, TRPV1 potentiator)
CCCC(=O)Nc1nnc(-c2ccc(Cl)s2)o1	RORg inh 8.9µM, VP16 counter inconclusive
Cc1cc(C)n(CCC(=O)N/N=C/c2c(O)ccc3ccccc23)n1	uPA generation inconclusive, RORg inh 1.1µM, VP16 counter inconclusive
CCOC(=O)N1CCN(CC(=O)Nc2c(C(=O)OC)[nH]c3ccc(Cl)cc23)CC1	TRPV1 agonist inconclusive, RORg inh inconclusive, VP16 counter 7.9µM
CCc1ccc2[nH]c(O)c(N=Nc3nc(-c4ccccc4)cs3)c2c1	RORg inh 12.6µM, VP16 counter inconclusive
CCCc1cc(=O)n2[nH]c(SCc3ccc(Cl)cc3)nc2n1	uPA generation inconclusive
O=C(CNC(=O)c1ccc2c(c1)OCO2)N/N=C/c1cc(Br)ccc1O	RORg inh 20µM, VP16 counter inconclusive
COc1cccc(Nc2ncc3nc(C)c(=O)n(CCC#N)c3n2)c1	none (no result: uPA generation, TRPV1 agonist, TRPV1 potentiator)
O=C1CC(c2ccccc2)CC(O)=C1C=Nc1ccccc1 (stereo not drawn)	TRPV1 agonist inconclusive
N#Cc1cc2c(nc1SCC(=O)Nc1nccs1)CCCCC2	RORg inh inconclusive, VP16 counter inconclusive (no result: uPA generation)
C/C(=N\NC(=O)CO/N=C(\C)c1cccs1)c1ccc(N)cc1	none
CCN1CCN(C(=O)c2cc(COc3ccc4ncccc4c3)on2)CC1	VP16 counter inconclusive
CC(C)C[C@H](NC(=O)c1nc[nH]c1C(=O)NCc1ccc(CNC(=O)OC(C)(C)C)cc1)C(=O)OCc1ccccc1	RORg inh 11µM, VP16 counter inconclusive
CCOC(=O)Cc1csc(NC(=O)CSc2nnc(-c3ccc(F)cc3)o2)n1	RORg inh 4µM, VP16 counter inconclusive
CCOC(=O)c1cn(-c2c(Cl)cccc2Cl)c2cc(Cl)c([N+](=O)[O-])cc2c1=O	uPA generation 8.9µM, TRPV1 agonist inconclusive, RORg inh inconclusive
Cc1ccc(OC(F)F)c(NC(=O)Nc2cccc(C(F)(F)F)c2)c1	RORg inh 5µM, VP16 counter 6.3µM (no result: uPA generation)
CCOc1cc(NC(=S)NCCCN(C)C)c(OCC)cc1NC(=O)c1cccs1	none
Cc1ccccc1NC(=O)CSc1nc(COc2ccccc2)nc2ccccc12	none
CN1CCC[C@@H]1Cc1c[nH]c2ccc(CCS(=O)(=O)c3ccccc3)cc12	none (no result: uPA generation, TRPV1 agonist, TRPV1 potentiator)
Cc1ccc(NC(=S)Nc2cccc(S(=O)(=O)Nc3c(C)n(C)n(-c4ccccc4)c3=O)c2)cc1	RORg inh 11µM
O=C(Nc1ccc(N2CCOCC2)cc1)c1ccc([N+](=O)[O-])o1	RORg inh 11µM, VP16 counter inconclusive
CC(CCc1ccccc1)NC(=S)NC(=O)c1ccco1 (stereo not drawn)	TRPV1 agonist inconclusive, RORg inh 11µM (no result: uPA generation)
O=C(Cn1nnc2ccccc21)Nc1ccc(Cl)cn1	none
O=C1C(=C2SCCCS2)CC/C1=C\c1ccc(F)cc1	RORg inh 4.5µM, VP16 counter 3.5µM
CCOc1ccc(NC(=O)CCC(=O)NNS(=O)(=O)c2ccccc2[N+](=O)[O-])cc1	TRPV1 agonist inconclusive
COC(=O)N[C@@H](/C=C/c1ccccc1)/C(C(=O)OC)=C(\C)NCc1ccccc1	none (no result: uPA generation, TRPV1 agonist, TRPV1 potentiator)
O=C(CCCN1C(=O)/C(=C/c2ccccc2Cl)SC1=S)NNC(=O)c1cccnc1	uPA generation inconclusive
Cc1ccc(-c2nc3cc(C)ccc3o2)cc1	RORg inh 11µM, VP16 counter 14µM
Cc1c(Cl)cccc1NC(=S)N1CCCN(Cc2ccccc2F)C1	RORg inh 12.6µM, VP16 counter inconclusive
O=C(CCn1cnc2ccccc21)N/N=C/c1ccccc1O	uPA generation inconclusive, RORg inh 0.45µM, VP16 counter 0.63µM
O=C1C[C@H](c2ccc3ccccc3c2)N1S(=O)(=O)c1ccccc1[N+](=O)[O-]	none (no result: uPA generation, TRPV1 agonist, TRPV1 potentiator)
O=C(COC(=O)CCSc1ccc(Cl)cc1)NCc1ccco1	TRPV1 agonist inconclusive (no result: uPA generation)
CCOC(=O)C1=C(C)N=C2c3ccccc3C(=O)C2C1c1ccc(Cl)cc1 (stereo not drawn)	TRPV1 agonist inconclusive
COc1ccccc1CNc1nc(-c2ccc(N(C)C)cc2)nc2ccccc12	RORg inh 7.9µM, VP16 counter inconclusive (no result: uPA generation, TRPV1 agonist, TRPV1 potentiator)
